Compounds with a hit are over-represented: about 0.89% of the library has one in this group of screens.
Six1-Eya2 blk: inhibitors of human Six1/Eya2 interaction; AID 651725; AlphaScreen GST-Six1/His-Eya2 binding, biochemical; hits give low values; 0.56% of 360,000 active; Q15475+O00167; activity change, % (test concentration not listed); in the data active = activity change below about -65%; inconclusive = mostly about -30% to -63%; note: % is set by controls: 0 for no effect and ±100 for the full control effect
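Homogeneous AlphaScreen proximity assay pairing GST-Six1 with His-tagged Eya2 (added as 5X mix: 250 nM and 500 nM) in 50 mM Tris pH 8.0, 300 mM NaCl, 1 mM TCEP. Glutathione donor and nickel acceptor beads; 1 h, 37 °C, dark.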
CtBP-E1A inh: inhibitors of CtBP/E1A interaction | AlphaScreen GST-E1A/His-CtBP binding, 1536-well; hits give low values | activity change, % (test concentration not listed) | 0.49% of 340,000 active | AID 651724; in the data active = activity change below about -65%; inconclusive = mostly about -30% to -63%; note: % is set by controls: 0 for no effect and ±100 for the full control effect
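Homogeneous bead-based format: GST-tagged E1A captured on glutathione donor beads, His-tagged CtBP on nickel acceptor beads; compounds precede bead addition by 2 h at 37 °C.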
L3MBTL1 inh: inhibitors of human L3MBTL1; AlphaScreen L3MBTL1–H3K9me1 peptide binding; AID 485360; 0.66% of 230,000 active; Q9Y468; Potency, µM (top dose mostly 57.1 µM), for inactives: at the top dose activity, negative = inhibition, hits mostly inhibitors; note: potency is the fitted concentration of half-maximal effect; % is set by controls: 0 for no effect and ±100 for the full control effect; nearly all actives have a fitted effect of over 60% in size
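AlphaScreen proximity signal between nickel-chelate acceptor and streptavidin donor beads (final 10 ug/mL) reports binding of 50 nM L3MBTL1 to 75 nM biotin-H3 K9me1 peptide; complex incubated with compounds 30 min at room temperature; cefsulodin titration as control.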
MBNL1 CUG block: blocks human MBNL1 binding to CUG repeat RNA | 0.036% of 280,000 active | Potency, µM (top dose mostly 57.5 µM), for the others: at the highest dose activity change, negative = inhibition, hits mostly inhibitors | TR-FRET MBNL1-His/biotin-(CUG)12 binding, 665/545 ratio | Q9NR56 | AID 2675; active = well fitted inhibition curve with a large enough effect in the signal ratio, with a control signal flat, not every such curve was filed as active; inconclusive = small, poorly fitted or top-dose-only effect, or effect the other way, or a change in a side signal; inactive = no such curve, though single readings can be large or run the other way; the % refers to the signal ratio; note: potency is the fitted concentration of half-maximal effect; % is set by controls: 0 for no effect and ±100 for the full control effect
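MBNL1-His + Biotin-(CUG)12, cpd titration 92 nM–58 uM; Tb anti-His Ab 0.055 ng/ul, SA-XL665 5 nM (final); 60 min RT; ratiometric 665/545 nm, Ex 340 nm; normalized to buffer and full-complex controls.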
CBFb-RUNX1 inh: CBF-beta/RUNX1 interaction disruption; Potency, µM (top dose mostly 59.8 µM), for inactives: at the top dose activity, negative = inhibition, actives largely listed as inhibitors; AlphaScreen CBFb-His/RUNX1-biotin binding, biochemical; AID 1477; 230,000 tested, under 10 active; Q01196+Q13951; note: % of control where 0% means no effect
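Proteins preincubated together for 20 min at RT before compound addition; 15 min later, nickel and streptavidin beads were added and left 90 min prior to AlphaScreen measurement.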
Eya2 inh: Eya2 (human) phosphatase inhibition. AID 488837. 0.006% of 330,000 active. Potency, µM (titrated, usually from 76.9 µM), for inactives: at the top dose activity, negative = inhibition, most hits filed as inhibitors. recombinant Eya2, OMFP fluorescence dephosphorylation (OMFP is methylfluorescein phosphate); note: potency is the fitted concentration of half-maximal effect; % is set by controls: 0 for no effect and ±100 for the full control effect
Target sequence (O00167 whole entry, looked up): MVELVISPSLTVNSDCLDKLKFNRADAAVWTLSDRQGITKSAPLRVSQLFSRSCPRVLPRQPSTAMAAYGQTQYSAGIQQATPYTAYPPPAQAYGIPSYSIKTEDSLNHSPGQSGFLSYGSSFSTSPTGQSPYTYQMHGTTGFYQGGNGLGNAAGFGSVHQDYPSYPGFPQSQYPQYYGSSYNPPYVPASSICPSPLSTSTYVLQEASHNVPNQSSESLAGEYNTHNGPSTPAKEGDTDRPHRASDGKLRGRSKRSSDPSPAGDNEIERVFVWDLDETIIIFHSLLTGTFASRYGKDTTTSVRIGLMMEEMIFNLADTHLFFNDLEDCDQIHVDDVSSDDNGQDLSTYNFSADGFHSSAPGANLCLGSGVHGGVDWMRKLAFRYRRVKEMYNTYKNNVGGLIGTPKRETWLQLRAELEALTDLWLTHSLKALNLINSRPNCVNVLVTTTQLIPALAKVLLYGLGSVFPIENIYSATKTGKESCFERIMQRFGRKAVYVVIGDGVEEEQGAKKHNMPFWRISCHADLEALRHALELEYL
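Eya2 protein (added as 0.2 uM solution) was preincubated with compound for 10 min at ambient temperature in 50 mM HEPES pH 7.5, 50 mM NaCl, 5 uM MgCl2, 0.05% BSA, 1 mM DTT. OMFP (added at 50 uM) then reacted 10 min; fluorescence read at 485/525 nm.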
Numbers without * were called inactive; ? = inconclusive; . = not tested or not shown. Unless noted, calls come from the whole dose curve; as a rule, active = well fitted curve in the direction sought with a large enough effect; inconclusive = small, poorly fitted or top-dose-only effect, or another doubt; inactive = no such curve, though single readings can be large; an effect the other way counts as inactive or inconclusive.

SMILES	Six1-Eya2 blk	CtBP-E1A inh	L3MBTL1 inh	MBNL1 CUG block	CBFb-RUNX1 inh	Eya2 inh
O=C(N/N=C/C=C/c1ccco1)c1cnccn1	-18.9	-9.7	7.08µM*	?	1.2%	-10.9%
O=C(NN=Cc1ccc(O)cc1)c1ccccc1NS(=O)(=O)c1cccs1	-3.2	-18.3	7.1%	.	.	-10.7%
CCNC(=O)C1CCCN(C(=O)c2ccc(C(=O)OC)cc2)CC1 (stereo not drawn)	2.7	3.3	.	.	.	.
COc1cc2c(cc1OC)-c1cc(Nc3ccc(C(=O)O)cc3)nc(=O)n1CC2	?	-13.9	.	-1.1%	.	5.3%
S=c1[nH]nc(-c2ccccn2)n1/N=C/c1c(Cl)cccc1Cl	-80.3*	-1.1	20µM*	.	-5.8%	-29.6%
CCOc1c(OC(C)=O)ccc(/C=C/c2ccc3cccc(OC(C)=O)c3n2)c1[N+](=O)[O-]	-13.2	-24.6	-10.3%	9.5%	-17.9%	-13.2%
O=C(CSc1ccc(-c2ccccn2)nn1)c1ccc([N+](=O)[O-])cc1	-66.6*	-82.5*	.	?	.	-7.4%
COc1ccc(/C=C/C(=O)Oc2ccc(C)cc2)cc1	-1.9	-70.2*	12.5%	6.8%	.	?
Cc1ccc(S(=O)(=O)N(C)CC(=O)Nc2cc(C)ccn2)cc1	2.6	-12.4	4.5%	.	.	-18.0%
C=CCC1(CC=C)CCCN1Cc1nc(COc2ccccc2)no1	8.2	25.2	15.7%	1.2%	10.2%	?
Oc1ccc(/C=N/Nc2nc(-c3cccnc3)nc3ccccc23)c(O)c1	-66.7*	-78.5*	-27.3%	?	-11.3%	11.0%
COc1ccccc1N1CCN(Cc2ccc(O)c3ncccc23)CC1	-91.4*	-90.0*	.	10.2%	-2.0%	2.2%
Nc1nc(-c2ccccc2)c(N=Nc2ccccc2Cl)s1	-75.8*	-66.9*	28.2µM*	36.3%	.	-23.2%
CCc1ccc2[nH]c(=O)c(C3C(C#N)=C(N)Oc4c3ccc3cccnc43)cc2c1 (stereo not drawn)	?	-86.4*	-2.8%	?	-22.3%	8.6%
NC(c1csc(Nc2ccccn2)n1)c1ccccc1Cl (stereo not drawn)	-78.6*	-90.5*	.	.	.	.
O=C(NNC(=O)c1ccccn1)c1ccc(OC(F)F)cc1	-84.4*	-78.0*	-5.4%	.	.	-38.5%
CCN(CC)CCCNc1cc2n(c(=O)n1)CCc1cc(OC)c(OC)cc1-2	-80.1*	-69.4*	-4.7%	6.3%	7.6%	15.7%
COc1cccc(/C=N/NC(=O)CSc2cccc3cccnc23)c1	-93.6*	-94.1*	?	?	-17.4%	-6.7%
CN(C)c1ccc(CNCCC(Cc2ccccc2)c2ccco2)cc1 (stereo not drawn)	-65.5*	?	.	-4.4%	-13.0%	?
CC(O)(c1ccccc1)c1ccc2ccccc2n1 (stereo not drawn)	3.0	12.1	.	.	.	.
O=C(Nc1ccccc1C(F)(F)F)c1ncn[nH]1	-73.6*	-87.9*	.	-0.6%	-6.9%	1.7%
Oc1ccc2ccccc2c1C=Nc1ccccc1Br	1.5	.	-4.3%	6.2%	.	-2.4%
O=C(N/N=C/C=C\c1ccccc1)c1cnccn1	-3.6	5.2	-1.3%	16.8%	9.1%	5.7%
O=C(CSc1nnc(NC(=O)C2CC2)s1)Nc1ccccc1C(F)(F)F	-0.4	0.0	.	-3.7%	.	0.1%
O=C1/C(=C/c2ccco2)Cc2ccccc21	-29.0	1.6	-11.5%	?	-12.3%	-6.4%
S=c1[nH]nc(-c2ccccn2)n1/N=C/c1ccc(Cl)cc1	-74.6*	?	15.8µM*	.	-10.9%	1.6%
O=C(NCCc1ccccn1)c1ccc(OC(F)F)cc1	1.4	-6.7	8.3%	-1.6%	2.6%	2.2%
O=C(Nc1ccc(Br)cc1)c1ccc(Br)c(S(=O)(=O)Nc2cccnc2)c1	?	-65.7*	0.4%	.	-2.6%	7.9%

Screens (PubChem)
